Experimental data from paper PMC5540273 (PLoS ONE, 2017).

How the values were obtained:
Details in all cases: concentration: 1 μM, replicates: in singlicate; n = 1
RIPK4 = tested on: RIPK4
RIPK5 = tested on: RIPK5
ROCK1 = tested on: ROCK1
ROCK2 = tested on: ROCK2
ROS1 = tested on: ROS1
[1] = tested on: RPS6KA4(Kin.Dom.1-N-terminal)
[2] = tested on: RPS6KA4(Kin.Dom.2-C-terminal)
[3] = tested on: RPS6KA5(Kin.Dom.1-N-terminal)
[4] = tested on: RPS6KA5(Kin.Dom.2-C-terminal)
[5] = tested on: T1, RSK1(Kin.Dom.1-N-terminal)
T1 construct: gene RPS6KA1
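Note: KINOMEscan kinase panel screen.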

Row | SMILES | %Inh (RIPK4) | %Inh (RIPK5) | %Inh (ROCK1) | %Inh (ROCK2) | %Inh (ROS1) | %Inh [1] | %Inh [2] | %Inh [3] | %Inh [4] | %Inh [5]
1 | Cc1c(Cn2c3ccccc3n3c(=O)cc(N4CCOCC4)nc23)cccc1C(F)(F)F [GSK2306394] | 3% | 0% | 0% | 4% | 0% | 13% | 0% | 15% | 0% | 0%
2 | CS(=O)(=O)CCNCc1nc(-c2ccc3ncnc(Nc4ccc5c(cnn5Cc5ccccc5)c4)c3c2)cs1.Cl.Cl [GW569716] | 3% | 0% | 47% | 33% | 0% | 23% | 0% | 9% | 7% | 8%
3 | CCc1ccc(-c2ccc3c(c2)-c2n[nH]cc2S(=O)(=O)N3C)cc1 | 0% | 0% | 0% | 0% | 0% | 2% | 0% | 0% | 0% | 0%
4 | CNCc1ccc2nc(NC(=O)c3ccc(C(C)(C)C)cc3)cn2c1 | 14% | 11% | 5% | 13% | 9% | 9% | 9% | 0% | 0% | 0%
5 | COC(=O)C(Cc1ccccc1)NC(=O)NC1CCN(c2ccnc(Nc3ccc(F)cc3)n2)C1 (stereo not shown) [GSK1379714] | 0% | 15% | 9% | 20% | 24% | 14% | 0% | 1% | 18% | 6%
6 | CC(C)c1ccc(O)cc1Nc1ccnc2ccc(C(F)(F)F)cc12 [GW482059] | 0% | 0% | 86% | 26% | 0% | 11% | 0% | 23% | 0% | 0%
7 | Fc1ccc(-c2nn3cccc(F)c3c2-c2ccncc2)cc1 [GW475620] | 0% | 50% | 22% | 0% | 0% | 38% | 0% | 33% | 0% | 0%
8 | Cc1ccccc1-c1cc(-c2c[nH]nc2-c2ccccn2)ccn1 [GW680061] | 0% | 0% | 0% | 3% | 0% | 5% | 0% | 4% | 0% | 5%
9 | COC(=O)c1cccc(NC(=O)NC2CCN(c3ccnc(Nc4ccc(F)cc4)n3)C2)c1 (stereo not shown) [GSK1379725] | 18% | 0% | 0% | 0% | 0% | 0% | 0% | 0% | 16% | 8%
10 | Cc1ccc(NC(=O)Nc2ccc(Cl)c(C(F)(F)F)c2)cc1-c1ccc(C(=O)Nc2ccncc2)cc1 [GSK1398470] | 0% | 0% | 0% | 0% | 14% | 0% | 0% | 17% | 0% | 2%
11 | Cn1cncc1C(=O)NC1CCN(c2ccnc(Nc3ccc(F)cc3)n2)C1 (stereo not shown) [GSK1379717] | 33% | 20% | 0% | 19% | 0% | 0% | 0% | 0% | 0% | 16%
12 | Cc1ccc(NC(=O)Nc2ccccc2)cc1-c1ccc(C(=O)Nc2ccncc2)cc1 [GSK1398471] | 1% | 0% | 0% | 0% | 0% | 3% | 0% | 13% | 0% | 15%
13 | Nc1ncnc2occ(-c3ccc4c(c3)CCN4C(=O)Cc3cc(F)ccc3F)c12 [GSK2645446] | 0% | 12% | 12% | 11% | 2% | 14% | 0% | 2% | 1% | 0%
14 | Cc1ccc(NC(=O)c2ccc(Cl)cc2)cc1-c1ccc(C(=O)Nc2ccncc2)cc1 [GSK1398467] | 9% | 0% | 0% | 17% | 8% | 13% | 0% | 17% | 49% | 10%
15 | Fc1ccc(-c2nc[nH]c2-c2ccncc2)cc1 [SB-217360] | 0% | 31% | 0% | 26% | 5% | 0% | 0% | 0% | 19% | 0%
16 | Cc1ccc(NC(=O)Nc2ccc(Cl)cc2)cc1-c1ccc(C(=O)Nc2ccncc2)cc1 [GSK1398472] | 28% | 6% | 4% | 0% | 0% | 7% | 0% | 17% | 0% | 27%
